For assay [1], the target named is Calcium and integrin-binding protein 1 (Homo sapiens) (UniProt Q99828). Kind of assay: Primary qHTS for Identification of Calcium Integrin Binding Protein 1 (CIB1) Competitor (AID 1508620).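 Also: GST tagged CIB1 binding a fluorescein labelled alphaIIb integrin peptide tracer; top concentration of the series differs between compounds; % is scaled to controls: 0 for no effect and ±100 for the full control effect.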 In short, it runs like this:
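CIB1-GST (1 uM final) and compound incubated 15 min at room temperature before adding FITC-alphaIIb peptide tracer (100 nM final). Competition for binding read by fluorescence polarization (ex 480, em 540) after another 15 min at room temperature.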
Background: Quantitative high-throughput screening tests each substance at several concentrations.

Assay [2] can be described thus: Counterscreen qHTS for small molecule stabilizers of the endoplasmic reticulum resident proteome: GLuc-NoTag assay (AID 1508627).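 Also: SH-SY5Y cells given compound then 100 nM thapsigargin to empty ER calcium; 0% = thapsigargin alone and -100% = DMSO vehicle control.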 In short, it runs like this:
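Counterscreen line: SH-SY5Y-GLuc-NoTag cells, treated with compound 19 hr before a 4 hr, 100 nM thapsigargin calcium depletion. Secreted Gaussia luciferase in the medium was measured by luminescence after coelenterazine was added (0.07x final), with cells unlysed.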

Assay [3] can be described thus: A High-Content qHTS Against Drug Library for the Identification of Small Molecules that Inhibit DYT1 Early Onset Primary Dystonia-Associated Cell Pathology (AID 1645839; calls by dose curve). A digest of the protocol:
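High-content imaging quantified EGFP-TorsinA mislocalization in HEK293-derived cells inducibly expressing DYT1 mutant torsinA, after 48 h exposure to compound given together with tetracycline induction. Cell count served as a toxicity channel alongside %pathology.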

The target of assay [4] is Cytochrome P450 2D6 (Homo sapiens) (UniProt P10635). Nature of the assay: Cytochrome P450 family 2 subfamily D member 6 (CYP2D6) small molecule antagonists: luciferase biochemical (cell-free) qHTS assay (AID 1645840; active = well fitted curve in the direction sought with a large enough effect in the repeat runs; an effect the other way counts as inactive or inconclusive; also: nearly all actives have a fitted effect of over 55% in size; also: potency is read from the fitted curve at half-maximal effect; as to activity change, negative = inhibition: % is scaled to controls: 0 for no effect and ±100 for the full control effect). A digest of the protocol:
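P450-Glo CYP2D6 system: proluciferin substrate converted by enzyme to luciferin, read by luminescence proportional to activity. Enzyme-substrate mix with compound 10 min at room temperature, then NADPH regeneration 1 h before detection reagent.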

The target of assay [5] is N-terminal Xaa-Pro-Lys N-methyltransferase 1 (Homo sapiens) (UniProt Q9BV86). Nature of the assay: Confirmatory qHTS for Inhibitors of N-terminal methyltransferase 1 (NTMT1): MTaseGlo Assay (AID 1645874).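 Also: luminescence from SAH made as NTMT1 methylates SPKRIA peptide using SAM; 0% = DMSO control and -100% = no-enzyme control; nearly all actives have a fitted effect of over 65% in size.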 A digest of the protocol:
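MTase-Glo luminescence measured SAH formed by 125 nM NTMT1 from 100 uM SAM and 1 uM SPKRIA peptide over 30 min at room temperature, following 15 min compound preincubation. Percent inhibition against no-enzyme and DMSO controls gave 4-parameter Hill fits.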

Assay [6] is described as follows: Primary qHTS for inhibitors of nuclear receptor binding SET domain protein 2 (NSD2) in an isogenic RCH-ACV NSD2 p.E1099K mutant (9B) (AID 1645876). Also: nearly all actives have a fitted effect of over 70% in size.
A short description of assay [7]: Primary qHTS for inhibitors of nuclear receptor binding SET domain protein 2 (NSD2) in an RCH-ACV wild type WT cells (2C) (AID 1645877). Also: nearly all actives have a fitted effect of over 70% in size.
Assay [8] in a line: Confirmatory qHTS for small molecule stabilizers of the endoplasmic reticulum resident proteome: Secreted ER Calcium Modulated Protein (SERCaMP) assay (AID 1508628). Also: nearly all actives have a fitted effect of over 40% in size. Also: potency is read from the fitted curve at half-maximal effect. A digest of the protocol: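 GLuc-SERCaMP-expressing SH-SY5Y cells, pretreated 16 h with compound, are challenged with thapsigargin to empty ER calcium stores; after 4 h, coelenterazine is added directly to the medium and luminescence is imaged.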

Assay [9] deals with Cytochrome P450 2C9 (Homo sapiens) (UniProt P11712). Nature of the assay: Cytochrome P450 family 2 subfamily C member 9 (CYP2C9) small molecule antagonists: luciferase biochemical (cell-free) qHTS assay (AID 1645842; active = well fitted curve in the direction sought with a large enough effect in the repeat runs; an effect the other way counts as inactive or inconclusive; also: nearly all actives have a fitted effect of over 55% in size; also: potency is read from the fitted curve at half-maximal effect; as to activity change, negative = inhibition: % is scaled to controls: 0 for no effect and ±100 for the full control effect). In short, it runs like this: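 P450-Glo CYP2C9 system: proluciferin substrate with enzyme in mix containing 0.4% BSA, 10 min at room temperature, then NADPH regeneration solution added and incubated 1 h at 37C. Detection reagent stopped reaction; luminescence read after 20 min as RLU.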
Sequence of Cytochrome P450 2C9 (Homo sapiens) (P11712 whole entry, looked up): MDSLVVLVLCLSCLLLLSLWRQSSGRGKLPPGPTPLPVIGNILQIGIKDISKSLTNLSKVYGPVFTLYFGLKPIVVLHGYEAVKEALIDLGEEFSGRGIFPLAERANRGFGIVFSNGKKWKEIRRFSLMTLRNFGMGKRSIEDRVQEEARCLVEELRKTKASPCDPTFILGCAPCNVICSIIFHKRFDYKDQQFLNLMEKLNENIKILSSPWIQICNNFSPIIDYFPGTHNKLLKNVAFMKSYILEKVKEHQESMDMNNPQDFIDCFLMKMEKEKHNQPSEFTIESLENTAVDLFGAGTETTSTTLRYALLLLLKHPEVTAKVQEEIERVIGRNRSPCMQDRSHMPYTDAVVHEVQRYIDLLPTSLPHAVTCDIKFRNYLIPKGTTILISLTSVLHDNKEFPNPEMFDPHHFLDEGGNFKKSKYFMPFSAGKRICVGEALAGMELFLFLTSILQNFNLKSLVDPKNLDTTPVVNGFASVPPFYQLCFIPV

The nature of assay [10]: Primary qHTS for small molecule stabilizers of the endoplasmic reticulum resident proteome: Secreted ER Calcium Modulated Protein (SERCaMP) assay (AID 1508630). Also: potency is read from the fitted curve at half-maximal effect. In short, it runs like this: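 The SH-SY5Y reporter protocol was run at 3 concentrations up to 38.3 uM (primary) or 11 concentrations (follow-up): 16 h compound, 100 nM thapsigargin for 4 h, then extracellular luciferase luminescence.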

Assay [11] is described as follows: Primary qHTS to identify inhibitors of SARS-CoV-2 cell entry (AID 1645846; calls by dose curve; also: nearly all actives have a fitted effect of over 45% in size). To be noted: activity change, negative = inhibition: at 57.1 µM (top of the series) unless noted. A digest of the protocol: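 HEK293-ACE2 (Expi293F, stable hACE2), 1500 cells/well, o/n 37C; cpd 23 nL pin, 1 h; MLV-PP w/ SARS-CoV-2-S (Wuhan-Hu-1, Δ19 C-term); 48 h 37C; Bright-Glo luminescence; normalized vs S-PP and bald PP.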

Assay [12] has as its target Cytochrome P450 3A4 (Homo sapiens) (UniProt P08684). Kind of assay: Cytochrome P450 family 3 subfamily A member 4 (CYP3A4) small molecule antagonists: luciferase qHTS assay (AID 1645841; active = well fitted curve in the direction sought with a large enough effect in the repeat runs; an effect the other way counts as inactive or inconclusive; also: nearly all actives have a fitted effect of over 45% in size). In short, it runs like this:
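Luminescent CYP3A4 activity readout: compounds plus enzyme-substrate mix 10 min at room temperature, reaction started with NADPH regenerating system for 1 h, stopped with detection reagent, read after 20 min. Ketoconazole served as control.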

Another assay addresses Papain (Carica papaya) (UniProt P00784). Kind of assay: Primary qHTS assay for inhibitors of the protease papain (AID 1645873).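 Also: papain turnover of Z-FR-AMC read as the AMC fluorescence gain over 10 min; % is scaled to controls: 0 for no effect and ±100 for the full control effect.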
Assay [13] can be described thus: Cytotoxicity counterscreen for inhibitors of SARS-CoV-2 cell entry (AID 1645845; calls by dose curve; also: nearly all actives have a fitted effect of over 50% in size). A digest of the protocol:
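ATP-content luminescence (ATPLite 1step, 15 min RT) read after 48 h compound exposure of Expi293F cells stably expressing human ACE2; normalized to cells-only wells and media-only wells.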

Each structure is given as a SMILES string. “And” between values parts separate entries of the source, which are not always exact repeats. Equal values may be shown once. Inconclusive results are not listed. The source made the active and inactive calls. Unless noted, calls follow the shape of the dose curve; as a rule, active = well fitted curve in the direction sought with a large enough effect; inconclusive = small, poorly fitted or top-dose-only effect, or another doubt; inactive = no such curve, though single readings can be large; an effect the other way counts as inactive or inconclusive.

Sequence of Papain (Carica papaya) (P00784 whole entry, looked up): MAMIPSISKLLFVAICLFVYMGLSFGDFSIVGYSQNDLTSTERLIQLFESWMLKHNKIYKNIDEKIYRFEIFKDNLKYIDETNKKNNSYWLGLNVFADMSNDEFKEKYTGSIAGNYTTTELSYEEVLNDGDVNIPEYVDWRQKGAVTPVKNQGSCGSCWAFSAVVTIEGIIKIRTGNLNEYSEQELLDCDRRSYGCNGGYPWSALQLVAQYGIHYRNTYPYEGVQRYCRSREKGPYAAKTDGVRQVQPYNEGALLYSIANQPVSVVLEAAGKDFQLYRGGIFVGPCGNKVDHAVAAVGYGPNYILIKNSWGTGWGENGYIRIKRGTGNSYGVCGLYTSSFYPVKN
Sequence of Calcium and integrin-binding protein 1 (Homo sapiens) (Q99828 whole entry, looked up): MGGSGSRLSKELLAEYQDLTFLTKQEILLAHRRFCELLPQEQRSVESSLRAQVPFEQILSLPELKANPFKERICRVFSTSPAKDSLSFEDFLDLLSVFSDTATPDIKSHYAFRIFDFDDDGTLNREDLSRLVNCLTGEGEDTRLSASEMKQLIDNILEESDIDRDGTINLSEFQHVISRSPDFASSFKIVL
Sequence of Cytochrome P450 2D6 (Homo sapiens) (P10635 whole entry, looked up): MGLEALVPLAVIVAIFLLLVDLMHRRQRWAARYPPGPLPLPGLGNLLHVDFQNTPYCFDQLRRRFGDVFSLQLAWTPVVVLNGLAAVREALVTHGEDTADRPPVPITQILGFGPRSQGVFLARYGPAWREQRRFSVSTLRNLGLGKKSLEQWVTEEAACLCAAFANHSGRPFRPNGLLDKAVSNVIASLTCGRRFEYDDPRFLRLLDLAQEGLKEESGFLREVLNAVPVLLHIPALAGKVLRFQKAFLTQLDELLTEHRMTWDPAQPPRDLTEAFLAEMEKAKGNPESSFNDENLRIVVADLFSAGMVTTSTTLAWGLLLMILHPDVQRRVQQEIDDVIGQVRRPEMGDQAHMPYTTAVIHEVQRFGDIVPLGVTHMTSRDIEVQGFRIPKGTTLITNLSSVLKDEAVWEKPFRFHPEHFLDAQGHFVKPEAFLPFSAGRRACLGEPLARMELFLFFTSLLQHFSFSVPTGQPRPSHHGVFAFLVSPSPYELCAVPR
Sequence of Cytochrome P450 3A4 (Homo sapiens) (P08684 whole entry, looked up): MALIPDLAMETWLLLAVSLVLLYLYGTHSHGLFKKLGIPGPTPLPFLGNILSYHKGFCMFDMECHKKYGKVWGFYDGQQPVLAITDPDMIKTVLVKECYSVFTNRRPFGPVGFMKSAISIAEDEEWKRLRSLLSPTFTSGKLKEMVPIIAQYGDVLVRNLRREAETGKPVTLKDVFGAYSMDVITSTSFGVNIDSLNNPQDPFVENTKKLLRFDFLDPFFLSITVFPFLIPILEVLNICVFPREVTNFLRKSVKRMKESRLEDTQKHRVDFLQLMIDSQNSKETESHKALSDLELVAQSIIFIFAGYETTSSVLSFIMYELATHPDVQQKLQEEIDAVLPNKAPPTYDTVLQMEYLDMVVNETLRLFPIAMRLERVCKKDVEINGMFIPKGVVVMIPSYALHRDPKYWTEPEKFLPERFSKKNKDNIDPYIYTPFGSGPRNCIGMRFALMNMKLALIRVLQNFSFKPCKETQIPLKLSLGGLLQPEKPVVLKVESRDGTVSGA
Sequence of N-terminal Xaa-Pro-Lys N-methyltransferase 1 (Homo sapiens) (Q9BV86 whole entry, looked up): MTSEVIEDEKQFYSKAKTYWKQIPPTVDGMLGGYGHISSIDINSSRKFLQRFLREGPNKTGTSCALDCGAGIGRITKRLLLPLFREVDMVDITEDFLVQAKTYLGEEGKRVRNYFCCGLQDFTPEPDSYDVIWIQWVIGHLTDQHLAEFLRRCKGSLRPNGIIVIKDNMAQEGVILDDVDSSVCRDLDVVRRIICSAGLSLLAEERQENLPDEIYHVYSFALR

`C[C@H](N)C(=O)c1ccccc1`: the Potency result in assay [1], in assay [6] and in [7] was “inactive” throughout. For the same molecule, the result in assay [2], in [3] and in [5] was inactive. Moreover, in assay [4], the Potency was 42.2 µM (active).

For the molecule `CNCC(=O)c1ccc(O)c(O)c1`, the Potency result in assay [1], in assay [8], in assay [4], in assay [9] and in assay [6] was “inactive” each time. The call in [3] was inactive.

Consider `COP(=S)(OC)Oc1ccc(SC)c(C)c1`, for which the Potency entry in assay [1], in assay [10], in [4], in [6] and in assay [7] was “inactive” throughout. For the same molecule, the molecule was classed as inactive in assay [3]. Moreover, the Potency in assay [9] was 3.89 µM (active). Besides, the activity change, negative = inhibition in assay [11] is -16.5%.

Turning to `COc1cccc([C@@]2(O)CCCC[C@@H]2CN(C)C)c1`, the Potency result in assay [1], in [10], in assay [4], in assay [12], in assay [9] and in assay [6] was “inactive” in each case. In assay [7], the Potency result is “inactive”. In addition, the result in assay [3] was inactive.

`O=c1[nH]oc2c1CCNC2`: the Potency result in assay [1], in [10], in [4], in assay [9], in assay [6] and in [7] was “inactive” throughout. Also, the molecule was classed as inactive (in [3]; with Papain (Carica papaya)).

Regarding `C=C(C)[C@H]1CN[C@H](C(=O)O)[C@H]1CC(=O)O`, the Potency result in assay [1], in [10], in assay [4], in assay [9], in assay [13] and in [6] was “inactive” each time. In [7], the Potency result was “inactive”. Besides, the result (in assay [3]; in the assay with Papain (Carica papaya)) was inactive.

With `CCC1(c2ccc(N)cc2)CCC(=O)NC1=O` (stereo not drawn), the Potency entry in [1], in assay [10], in assay [4], in assay [9], in assay [13] and in assay [11] was “inactive” each time. Further, the Potency result in assay [6] and in [7] was “inactive” throughout. Besides, the outcome (in [3]; with Papain (Carica papaya)) was inactive.

In the case of `O=C(CCCN1CCC2(CC1)C(=O)NCN2c1ccccc1)c1ccc(F)cc1`, the Potency entry in assay [1] and in [9] was “inactive” throughout. In addition, the Potency in assay [8] was 5.62 µM (active) and 2.24 µM (active) and 3.16 µM (active); in assay [10], 1 µM (active); in [4], 0.309 µM (active). Further, the molecule was classed as inactive (in assay [3]; with Papain (Carica papaya)).

Take `CC(C)(C)NCC(O)c1ccccc1Cl` (stereo not drawn): the Potency entry in [1], in [10], in [9], in assay [13], in [11] and in assay [6] was “inactive” throughout. Moreover, the Potency result in [7] was “inactive”. The molecule was classed as inactive (in [3]; with Papain (Carica papaya)). Besides, the Potency in assay [4] was 12.3 µM (active).

For the origin of these results see PubChem BioAssay (NCATS).
